Values without a mark were called inactive.
tested on: Pseudogymnoascus destructans 20631-21; assay: growth activity index (DuctApe, 0 = no growth, 9 = maximal growth) (index 0-9); higher = more fungal growth (less inhibition), active = 0 or less; extreme values may be limits of the assay; conditions: concentration level (1-4, increasing; Biolog proprietary): 1; temperature: 13 °C; YPD
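Further: biolog Phenotype Microarray plates PM21–25, OD595 followed daily over 11 days, growth curves converted to index, mean of two independent experiments.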

Q: How did the growth activity index turn out when `CN(CC[C@H](N)CC(=O)N[C@H]1C=C[C@H](n2ccc(N)nc2=O)O[C@@H]1C(=O)O)C(=N)N` [Blasticidin S] (Biolog plate: PM24) was run?
A: The growth activity index was 4.67.

Q: `O=[Se]([O-])[O-].[Na+].[Na+]` [Sodium Selenite] (Biolog plate: PM21) was tested. Which growth activity index did it give?
A: Its growth activity index is 6.

Q: How did the growth activity index turn out when `[Cl][Cr]([Cl])[Cl]` [Chromium (III) chloride] (Biolog plate: PM23) was run?
A: Its growth activity index is 5.33.

Q: Which growth activity index does the source give for `Nc1ncn[nH]1` [3-Amino-1,2,4-triazole] (Biolog plate: PM22) here?
A: Its growth activity index is 0 (active).

Q: For `C[n+]1ccc(-c2cc[n+](C)cc2)cc1` [Methyl viologen] (Biolog plate: PM24), which growth activity index is on record?
A: The growth activity index was 1.

Q: How did the growth activity index turn out when `[Cl][Ni][Cl]` [Nickel chloride] (Biolog plate: PM21) was run?
A: The growth activity index was 5.

Q: Which growth activity index does the source give for `C[C@@H]1C[C@@H]([C@H](O)CC2CC(=O)NC(=O)C2)C(=O)[C@@H](C)C1` [Cycloheximide] (Biolog plate: PM22) here?
A: The growth activity index was 5.

Q: Which growth activity index does the source give for `[N-]=[N+]=[N-]` [Sodium Azide] (Biolog plate: PM23) here?
A: Its growth activity index is 2.67.

Q: Which growth activity index does the source give for `CCCC1COC(Cn2cncn2)(c2ccc(Cl)cc2Cl)O1` (centres undefined) [Propiconazole] (Biolog plate: PM24) here?
A: Its growth activity index is 4.67.

Q: How did the growth activity index turn out when `CC1C=CC=CCCC=CC=CC=CC=CC(OC2OC(C)C(O)C(N)C2O)CC2OC(O)(CC(O)C(O)CCC(O)CC(O)CC(O)CC(=O)OC(C)C(C)C1O)CC(O)C2C(=O)O` (centres undefined) [Nystatin] (Biolog plate: PM21) was run?
A: Its growth activity index is 1.75.

Q: `[Na+].[Na+].[O]=[Cr](=[O])([O-])[O][Cr](=[O])(=[O])[O-]` [Sodium Dichromate] (Biolog plate: PM21) was tested. Which growth activity index did it give?
A: Its growth activity index is 4.25.

Q: With `CCCCC(C#N)(Cn1cncn1)c1ccc(Cl)cc1` (centres undefined) [Myclobutanil] (Biolog plate: PM22) as the compound, how does the growth activity index read?
A: The growth activity index was 5.33.

Q: For `[N-]=[N+]=CC(=O)OC[C@H](N)C(=O)O` [Azaserine] (Biolog plate: PM22), which growth activity index is on record?
A: Its growth activity index is 5.

Q: How did the growth activity index turn out when `[K+].[K+].[O]=[Cr](=[O])([O-])[O-]` [Potassium Chromate] (Biolog plate: PM24) was run?
A: The growth activity index was 3.33.

Q: For `O=[As][O-].[Na+]` [Sodium Arsenite] (Biolog plate: PM23), which growth activity index is on record?
A: The growth activity index was 4.

Q: `Nc1ccncc1` [4-Aminopyridine] (Biolog plate: PM25) was tested. Which growth activity index did it give?
A: The growth activity index was 4.67.

Q: How did the growth activity index turn out when `N#CO` [Sodium Cyanate] (Biolog plate: PM23) was run?
A: The growth activity index was 5.

Q: For `O=[Se](=O)([O-])[O-].[Na+].[Na+]` [Sodium Selenate] (Biolog plate: PM23), which growth activity index is on record?
A: Its growth activity index is 5.

Q: `O=[As]([O-])([O-])[O-].[Na+].[Na+].[Na+]` [Sodium Arsenate] (Biolog plate: PM22) was tested. Which growth activity index did it give?
A: Its growth activity index is 4.67.

Q: `[O-][I+3]([O-])([O-])O` [Sodium metaperiodate] (Biolog plate: PM23) was tested. Which growth activity index did it give?
A: The growth activity index was 2.

Q: Which growth activity index does the source give for `[Cl][Cd][Cl]` [Cadmium Chloride] (Biolog plate: PM23) here?
A: Its growth activity index is 4.33.

Q: With `N.N.[Cl][Pt][Cl]` [Cisplatin] (Biolog plate: PM24) as the compound, how does the growth activity index read?
A: The growth activity index was 5.

Q: With `CCCCCCCCCCCCCCCC[n+]1ccccc1` [Cetylpyridinium chloride] (Biolog plate: PM21) as the compound, how does the growth activity index read?
A: Its growth activity index is 5.25.

Q: `CNC1CC(N)C(O)C(OC2OC(CO)C(O)C3OC4(OC(C(N)CO)C(O)C(O)C4O)OC23)C1O` (centres undefined) [Hygromycin B] (Biolog plate: PM25) was tested. Which growth activity index did it give?
A: The growth activity index was 2.67.
